Drawing on ChEMBL document CHEMBL3433997, “St. Jude Leishmania screening dataset” (2016), this text covers inhibition for 24 molecules.

What is called inhibition is the change of the read-out against control, counted positive when it falls.

Sequence of Solute carrier family 2, facilitated glucose transporter member 1 (Homo sapiens) (P11166 whole entry): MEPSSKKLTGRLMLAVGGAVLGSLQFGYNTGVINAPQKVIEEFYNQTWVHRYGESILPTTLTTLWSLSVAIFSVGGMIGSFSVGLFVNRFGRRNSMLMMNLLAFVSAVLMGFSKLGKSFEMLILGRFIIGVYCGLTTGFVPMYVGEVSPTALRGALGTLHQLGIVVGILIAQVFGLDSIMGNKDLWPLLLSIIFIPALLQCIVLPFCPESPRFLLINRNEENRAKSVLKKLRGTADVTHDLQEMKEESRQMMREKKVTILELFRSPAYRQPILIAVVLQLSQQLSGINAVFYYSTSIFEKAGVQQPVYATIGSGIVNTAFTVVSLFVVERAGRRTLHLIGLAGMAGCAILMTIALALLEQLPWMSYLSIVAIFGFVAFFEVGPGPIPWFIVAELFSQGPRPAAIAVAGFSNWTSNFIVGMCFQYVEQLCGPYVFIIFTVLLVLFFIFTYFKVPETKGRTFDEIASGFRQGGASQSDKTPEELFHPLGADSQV

The experiment has as its target Solute carrier family 2, facilitated glucose transporter member 1 (Homo sapiens) (UniProt P11166). Briefly: ST_JUDE_LEISH: Cytotoxicity at 2uM final concentration against transgenic Leishmania Mexicana promastigotes LmGLUT1 that are glucose transport deficient and complemented with the human glucose transporter GLUT1. Activity is measured by DNA content using SYBR green in vitro. The class given is functional.
For the molecule `CCc1ccc(OCCCON2C(=N)N=C(N)NC2(C)C)cc1`, the inhibition was -1.61%. In the case of `CCCCCCn1c(Sc2ccc(C#N)c([N+](=O)[O-])c2)nnc1-c1ccc(N(C)C)cc1` it was 17.6%; in that of `CC(C)NC(=O)c1cccc(-c2ccc(OCCN3CCCC3c3cc4ccccc4[nH]3)cc2)c1` (centres undefined), 1.77%; in that of `COc1cc(CNCCCCCCNCc2cc(OC)c(OC)c3ccccc23)c2ccccc2c1OC`, 4.44%.

Consider `CCn1c(-c2nonc2N)nc2c(-c3cccc(NC(=O)Nc4ccc5c(c4)CCC5)c3)ncc(OCCCN)c21`, for which the inhibition was 2.61%.

On to `O=C(Nc1ccccc1)Nc1cccc(-c2cccc(-c3nc4cc(F)ccc4[nH]3)c2)c1`, for which the inhibition is 2.45%. Regarding `Cc1ccc(Nc2nccc(Nc3ccc4c(c3)nc(Nc3cc(C(C)(C)C)on3)n4C)n2)cc1S(C)(=O)=O`, the inhibition was 3.26%. In the case of `Cc1[nH]c(C)c(-c2ccc(-c3ccc(OC(F)(F)F)cc3)nc2)c(=O)c1Br` it was 9.71%; in that of `CC(C)COc1cc(C(=O)Nc2cnc3ccccc3c2)ccc1[N+](=O)[O-]`, 11.9%. With `CC(O)C1CCCCN1C(=O)c1cccc(-c2cccc(-c3nc4ccccc4[nH]3)c2)c1` (centres undefined), the inhibition turned out to be 0.78%.

`c1ccc(-c2nc(NCCCn3ccnc3)cc(-c3ccncc3)n2)cc1`: the inhibition was 3.22%. Under `CCN1C(=O)N(CCC(C)C)C2(CCN(Cc3ccc(OC)cc3O)CC2)C1=O` stands 5.4%; under `O=[N+]([O-])c1ccc(Nc2nc(N/N=C/c3ccc(-c4ccc([N+](=O)[O-])cc4)o3)nc(Nc3ccccc3)n2)cc1`, 0.17%. As for `COc1ccc(S(=O)(=O)NCC2CCCN(CCCCCNC(=O)/C=C/c3ccc(Cl)c(Cl)c3)C2)cc1` (centres undefined), the inhibition was found to be 0.97%. In the case of `CC1CNC(c2ccc(NC(=O)Nc3ccc(C4=NC(C)CN4)cc3)cc2)=N1` (centres undefined) it was 4.6%.

As for `COc1ccc(CN(C)CCCc2ccc(NC(=O)c3cccc4c(O)c5ccccc5nc34)cc2)cc1OC`, the inhibition was determined as 6.56%.

`Cc1cc(F)ccc1[C@H]1CNCCN1C(=O)N(C)[C@@H](C)c1cc(C(F)(F)F)cc(C(F)(F)F)c1`: the inhibition was -0.55%. In the case of `Oc1cccc(-c2nc(-c3cccc(I)c3)c(-c3ccc(-c4nc(-c5cccc(O)c5)[nH]c4-c4cccc(I)c4)cc3)[nH]2)c1` it was 4.52%; in that of `CCn1c(-c2nonc2N)nc2c(-c3cccc(NC(=O)Nc4cccc(C#N)c4)c3)ncc(OCCCN)c21`, 4.72%. In the case of `CC(C(=O)N1CCCC1)N1CCN(S(=O)(=O)c2ccc(C(C)(C)C)cc2)CC1` (centres undefined) it was -0.57%; in that of `Cc1cccc2nc(-c3cccc(-c4ccc(NC(=O)Nc5ccc6c(c5)OCO6)cc4)c3)[nH]c12`, 1.72%. Under `Oc1ccccc1CCNCC1CCc2ccccc2C1` (centres undefined) stands -0.47%; under `OC1CCC(Nc2ccc3ncc(-c4ccc5ccccc5c4)n3n2)CC1` (centres undefined), 1.14%. With `c1cc(-c2ccc(CNC3CC3)cc2)cc(-c2nc3ccccc3[nH]2)c1`, the inhibition is 4.18%.
